According to the supplement of paper PMC8728848:
Many of the other results were omitted from the sample, so the strongest signals are more common in it than they were.

Experiments:
Test in all cases: glycan array binding signal (z-score within array); higher = stronger binding
Conditions in all cases: glycan notation: IUPAC condensed, linker removed
[1] = target: GalNAc6S(b1-4)GlcNAc
In short: (§1)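 Negative Z-scores can be read as non-binding. The Z-score is calculated within each array and then averaged across arrays of one protein sequence at different concentrations or buffers and across linkers. Arrays, 3228 in all, were curated from the Consortium for Functional Glycomics database and kept only where the protein sequence was available.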

[2] = target: GlcA(b1-3)Gal
In short: as §1

[3] = target: GlcNAc(b1-2)Man(a1-3)[GlcNAc(b1-2)Man(a1-6)]Man(b1-4)GlcNAc(b1-4)[Fuc(a1-6)]GlcNAc
In short: as §1

[4] = target: GlcNAc(b1-2)Man(a1-3)[GlcNAc(b1-4)][GlcNAc(b1-2)Man(a1-6)]Man(b1-4)GlcNAc(b1-4)[Fuc(a1-6)]GlcNAc
In short: as §1

[5] = target: GlcNAc(b1-3)Gal(b1-4)GlcNAc
In short: as §1

[6] = target: GlcNAc(b1-3)Gal(b1-4)GlcNAc(b1-3)Gal(b1-4)GlcNAc(b1-2)Man(a1-3)[GlcNAc(b1-3)Gal(b1-4)GlcNAc(b1-3)Gal(b1-4)GlcNAc(b1-2)Man(a1-6)]Man(b1-4)GlcNAc(b1-4)GlcNAc
In short: as §1

[7] = target: GlcNAc(b1-3)[GlcNAc(b1-6)]Gal(b1-4)GlcNAc
In short: as §1

[8] = target: Man(a1-3)[Man(a1-6)]Man(a1-6)[Man(a1-2)Man(a1-3)]Man(b1-4)GlcNAc(b1-4)GlcNAc
In short: as §1

[9] = target: Man(b1-4)GlcNAc
In short: as §1

[10] = target: Neu5Ac(a2-3)Gal(b1-3)GalNAc
In short: as §1

[11] = target: Neu5Ac(a2-3)Gal(b1-3)GlcNAc(b1-2)Man
In short: as §1

[12] = target: Neu5Ac(a2-3)Gal(b1-3)[GlcNAc(b1-6)]GalNAc
In short: as §1

[13] = target: Neu5Ac(a2-3)Gal(b1-4)Glc
In short: as §1

[14] = target: Neu5Ac(a2-3)Gal(b1-4)GlcNAc(b1-2)Man(a1-3)[GlcNAc(b1-4)][Neu5Ac(a2-3)Gal(b1-4)GlcNAc(b1-2)Man(a1-6)]Man(b1-4)GlcNAc(b1-4)GlcNAc
In short: as §1

[15] = target: Neu5Ac(a2-3)Gal(b1-4)GlcNAc(b1-2)Man(a1-3)[Neu5Ac(a2-3)Gal(b1-4)GlcNAc(b1-2)Man(a1-6)]Man(b1-4)GlcNAc(b1-4)[Fuc(a1-6)]GlcNAc
In short: as §1

[16] = target: Neu5Ac(a2-3)Gal(b1-4)GlcNAc(b1-3)Gal(b1-4)GlcNAc
In short: as §1

[17] = target: Neu5Ac(a2-3)Gal(b1-4)GlcNAc(b1-3)Gal(b1-4)GlcNAc(b1-3)Gal(b1-4)GlcNAc(b1-2)Man(a1-3)[Neu5Ac(a2-3)Gal(b1-4)GlcNAc(b1-3)Gal(b1-4)GlcNAc(b1-3)Gal(b1-4)GlcNAc(b1-2)Man(a1-6)]GalNAc
In short: as §1

[18] = target: Neu5Ac(a2-6)Gal(b1-4)GlcNAc(b1-2)Man
In short: as §1

[19] = target: Neu5Ac(a2-6)Gal(b1-4)GlcNAc(b1-2)Man(a1-3)[Neu5Ac(a2-6)Gal(b1-4)GlcNAc(b1-2)Man(a1-6)]Man(b1-4)GlcNAc(b1-4)GlcNAc
In short: as §1

[20] = target: Neu5Ac(a2-6)Gal(b1-4)GlcNAc(b1-2)Man(a1-6)Man(b1-4)GlcNAc(b1-4)GlcNAc
In short: as §1

[21] = target: Neu5Ac(a2-6)Gal(b1-4)GlcNAc(b1-2)Man(a1-6)[Man(a1-3)]Man(b1-4)GlcNAc(b1-4)GlcNAc
In short: as §1

[22] = target: Neu5Ac(a2-6)Gal(b1-4)GlcNAc(b1-3)Gal(b1-4)GlcNAc(b1-3)[Neu5Ac(a2-6)Gal(b1-4)GlcNAc(b1-3)Gal(b1-4)GlcNAc(b1-6)]GalNAc
In short: as §1

[23] = target: Neu5Ac(a2-6)Gal(b1-4)GlcNAc(b1-3)Gal(b1-4)GlcNAc(b1-6)[Gal(b1-3)]GalNAc
In short: as §1

[24] = target: Neu5Ac(a2-6)Gal(b1-4)GlcNAc6S
In short: as §1

[25] = target: Neu5Gc(a2-3)Gal(b1-4)GlcNAc(b1-3)Gal(b1-4)GlcNAc(b1-2)Man(a1-3)[Neu5Gc(a2-3)Gal(b1-4)GlcNAc(b1-3)Gal(b1-4)GlcNAc(b1-2)Man(a1-6)]Man(b1-4)GlcNAc(b1-4)GlcNAc
In short: as §1

B1: Protein L(A-C2) (Finegoldia magna), Q51912 (protein)
chain: ADEPIDLEKLEEKRDKENVGNLPKFDNEVKDGSENPMAKYPDFDDEASTRFETENNEFEEKKVVSDNFFDQSEHPFVENKEETPETPETDSEEEVTIKANLIFANGSTQTAEFKGTFEKATSEAYAYADTLKKDNGEYTVDVADKGYTLNIKFAGKEKTPEEPKEEVTIKANLIYADGKTQTAEFKGTFEEATAEAYRYADALKKDNGEYTVDVADKGYTLNIKFAGKEKTPEEPKEEVTIKANLIYADGKTQTAEFKGTFEEATAEAYRYADLLAKENGKYTVDVADKGYTLNIKFAGKEKTPEEPKEEVTIKANLIYADGKTQTAEFKGTFAEATAEAYRYADLLAKENGKYTADLEDGGYTINIRFAGKKVDEKPEEKEQVTIKENIYFEDGTVQTATFKGTFAEATAEAYRYADLLSKEHGKYTADLEDGGYTINIRFAGKEEPEETPEKPEVQDGYASYEEAEAAAKEALKNDDVNKSYTIRQGADGRYYYVLSPVEAEEEKPEAQNGYATYEEAEAAAKKALENDPINKSYSIRQGADGRYYYVLSPVEAE
glycan array binding signal (z-score) [1]: -0.775
glycan array binding signal (z-score) [2]: -0.562
glycan array binding signal (z-score) [3]: 2.85
glycan array binding signal (z-score) [4]: -0.153
glycan array binding signal (z-score) [5]: -0.623
glycan array binding signal (z-score) [6]: 1.91
glycan array binding signal (z-score) [7]: -0.856
glycan array binding signal (z-score) [8]: 4.98
glycan array binding signal (z-score) [9]: 0.002
glycan array binding signal (z-score) [10]: 0.418
glycan array binding signal (z-score) [11]: 3.79
glycan array binding signal (z-score) [12]: -0.278
glycan array binding signal (z-score) [13]: 0.38
glycan array binding signal (z-score) [14]: -0.228
glycan array binding signal (z-score) [15]: 2.19
glycan array binding signal (z-score) [16]: -1.1
glycan array binding signal (z-score) [17]: 3.85
glycan array binding signal (z-score) [18]: 0.253
glycan array binding signal (z-score) [19]: -0.037
glycan array binding signal (z-score) [20]: -0.51
glycan array binding signal (z-score) [21]: 0.298
glycan array binding signal (z-score) [22]: 3.89
glycan array binding signal (z-score) [23]: 0.761
glycan array binding signal (z-score) [24]: -0.725
glycan array binding signal (z-score) [25]: 0.473
